# Assay results as given in the supplement of paper PMC7411640.
# Where a name gives a salt, the structure may show the parent alone.
# Test system: MDA-MB-468
# Test: phospho-S6 immunofluorescence (DAPI-normalised), per-plate z-score; higher = higher phospho-S6 signal (less pathway suppression)
# Settings: 24 h
# Description: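 GPCR-targeted compound library (MedChemExpress HY-L006) tested on MDA-MB-468 PTEN-null TNBC cells in 384-well plates at 0.1, 1 or 10 uM, combined with vehicle, GDC0941 450 nM or lapatinib 1 uM, for 24 h. Phospho-S6 (S240/244) immunofluorescence normalised to DAPI and expressed as a per-plate z-score; values are the mean of biological triplicates.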
Compound,phospho-S6 immunofluorescence (z-score) (co-treatment: GDC0941 450 nM),phospho-S6 immunofluorescence (z-score) (co-treatment: lapatinib 1 uM),phospho-S6 immunofluorescence (z-score) (co-treatment: vehicle)
CC(O)Cn1cnc2c1c(=O)n(C)c(=O)n2C (centres undefined) [Proxyphylline] (compound 10 µM),0.64,0.19,-0.72
C[C@H](NC(=O)C(C)(C)Oc1ccc(C(F)(F)F)cn1)[C@@H](Cc1ccc(Cl)cc1)c1cccc(C#N)c1 [Taranabant] (compound 10 µM),-4.19,-2.35,-2.4
CN1CCN(CCCN2c3ccccc3Sc3ccc(C(F)(F)F)cc32)CC1 [Trifluoperazine (dihydrochloride)] (compound 10 µM),-4.47,-5.54,-4.02
CCCCc1ncc(/C=C(\Cc2cccs2)C(=O)O)n1Cc1ccc(C(=O)O)cc1 [Eprosartan (mesylate)] (compound 10 µM),0.37,0.05,0.01
CCN(CC)CCNC(=O)c1cc(Cl)c(N)cc1OC [Metoclopramide (hydrochloride hydrate)] (compound 10 µM),-0.35,0.77,0.05
CCc1ccc(OCc2ccccc2C(=O)Nc2ccc3nc(C)cc(N)c3c2)cc1 (compound 10 µM),-5.98,-12,-10.4
CN(C)CCOC(C)(c1ccccc1)c1ccccn1 (centres undefined) [Doxylamine (succinate)] (compound 10 µM),0.33,-0.64,0.58
Nc1nc(-c2nn(Cc3ccccc3F)c3ncccc23)ncc1C1CC1 (compound 10 µM),1.07,2.78,-0.52
OC(CCN1CCCCC1)(c1ccccc1)C1CCCCC1 (centres undefined) [Trihexyphenidyl (hydrochloride)] (compound 10 µM),-0.3,-0.52,0.56
OCCOCCN1CCN(C(c2ccccc2)c2ccc(Cl)cc2)CC1 (centres undefined) [Hydroxyzine (dihydrochloride)] (compound 10 µM),0.45,-0.69,0.24
N=C(N)NCCC[C@@H](NC(=O)[C@@H]1CCCN1C(=O)[C@@H]1CSSCCC(=O)N[C@@H](Cc2ccc(O)cc2)C(=O)N[C@@H](Cc2ccccc2)C(=O)N[C@@H](CCC(N)=O)C(=O)N[C@@H](CC(N)=O)C(=O)N1)C(=O)NCC(N)=O [Desmopressin (Acetate)] (compound 10 µM),0.16,-0.21,-0.41
CNC(=C[N+](=O)[O-])NCCSCc1ccc(CN(C)C)o1 [Ranitidine (hydrochloride)] (compound 10 µM),0.47,0.54,0.29
Nc1nc(N)nc(-c2cc(Cl)ccc2Cl)n1 [Irsogladine] (compound 10 µM),-0.7,0.22,-1.11
CC(COc1ccccc1)N(CCCl)Cc1ccccc1 (centres undefined) [Phenoxybenzamine (hydrochloride)] (compound 10 µM),0.33,-0.04,0.39
Cc1ccc2c(c1CCC(=O)O)CC[C@@H](NS(=O)(=O)c1ccc(Cl)cc1)C2 [Terutroban] (compound 10 µM),-0.9,0.55,-0.1
CCCCC(=O)N(Cc1ccc(-c2ccccc2-c2nnn[nH]2)cc1)[C@H](C(=O)O)C(C)C [Valsartan] (compound 10 µM),0.04,0.5,0.13
CCOc1nc2cccc(C(=O)OC(C)OC(=O)OC3CCCCC3)c2n1Cc1ccc(-c2ccccc2-c2nn[nH]n2)cc1 (centres undefined) [Candesartan (Cilexetil)] (compound 10 µM),-1.58,0.17,-1.08
c1cc(CN2CCCNCCNCCCNCC2)ccc1CN1CCCNCCNCCCNCC1 [Plerixafor] (compound 10 µM),-0.31,0.01,0.2
Cc1cc(Cn2cnc3c2CC(C(=O)O)N(C(=O)C(c2ccccc2)c2ccccc2)C3)ccc1N(C)C (centres undefined) (compound 10 µM),-0.71,0.17,0.29
N#Cc1ccc2[nH]cc(CCCCN3CCN(c4ccc5oc(C(N)=O)cc5c4)CC3)c2c1 [Vilazodone (Hydrochloride)] (compound 10 µM),-0.01,-0.76,0.65
COc1ccc2[nH]cc(CCNC(C)=O)c2c1 [Melatonin] (compound 10 µM),-1.25,0.24,-0.21
Cc1[nH]cnc1CN1CCc2c(c3ccccc3n2C)C1=O [Alosetron (Hydrochloride)] (compound 10 µM),0.22,-0.22,1.01
COc1ccc2cccc(CCNC(C)=O)c2c1 [Agomelatine] (compound 10 µM),0.97,0.54,0.35
